Reference: PubChem BioAssay (NCI)
This is part of a sample that, as a whole, favours compounds with a hit. Of some 83,000 tested, about 20% had one in any assay.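 The endpoint reported here, percent growth, reads 100 for growth as untreated, 0 for no net growth and -100 for all cells dead.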 A number with no mark means an inactive call. Calls of active or inactive are those of the source. How the source made its calls: active means growth percent below 10; inactive means the rest.

Tests used:
Test in all cases: NCI-60 one-dose screen, 48 h (100 = growth as untreated, 0 = no growth, -100 = all killed)
Settings in all cases: 10 µM unless noted
[1] = system: SK-MEL-2 melanoma
[2] = system: EKVX NSCLC
[3] = system: SN12C renal
[4] = system: UO-31 renal
[5] = system: TK-10 renal
[6] = system: ACHN renal
[7] = system: CAKI-1 renal
[8] = system: A498 renal
[9] = system: CCRF-CEM leukemia
[10] = system: MOLT-4 leukemia

## CC12CCC(/C(=C/NNc3ccc([N+](=O)[O-])cc3[N+](=O)[O-])C1=O)C2(C)C (stereo not given)
[1]
  growth: 38.4%
[2]
  growth: 90.8%
[3]
  growth: 73.1%
[4]
  growth: 55.2%
[5]
  growth: 96.8%
[6]
  growth: 34.3%
[7]
  growth: 46.8%
[8]
  growth: 88.5%
[9]
  growth: 47.4%
[10]
  growth: 41.3%

## Cn1cccc1/C=C1\C(=O)Nc2ccccc21
[1]
  growth: 114%
[2]
  growth: 34.4%
[3]
  growth: 94%
[4]
  growth: 62.9%
[5]
  growth: 72.2%
[6]
  growth: 98.2%
[7]
  growth: 86%
[8]
  growth: 125%
[9]
  growth: 104%
[10]
  growth: 97.7%

## Cc1ncc(C(=O)Nc2ccc(CN3CCN(C)CC3)c(C(F)(F)F)c2)cc1C#Cc1cnc(N)c2ccncc12
[1]
  growth: -55.8% (active)
[2]
  growth: -18.9% (active)
[3]
  growth: -26.8% (active)
[4]
  growth: -42.2% (active)
[5]
  growth: -59% (active)
[6]
  growth: -64.3% (active)
[7]
  growth: -56.8% (active)
[8]
  growth: -90.2% (active)
[9]
  growth: -23.3% (active)
[10]
  growth: -42.5% (active)

## CC/C=C1/C(=O)C=C[C@@H]1C/C=C\CCCC(=O)OC
[1]
  growth: 90.7%
[2]
  growth: 101%
[3]
  growth: 18.8%
[4]
  growth: 77.9%
[5]
  growth: 107%
[6]
  growth: 46.9%
[7]
  growth: 60.6%
[8]
  growth: 102%
[9]
  growth: -6.12% (active)
[10]
  growth: 3.09% (active)

## CN1CCN(c2ccc(NC(=O)c3cncnc3Nc3ccc4c(ccn4Cc4cccc(F)c4)c3)cc2)CC1
[1]
  growth: 98.1%
[2]
  growth: 86.1%
[3]
  growth: 71.5%
[4]
  growth: 46.3%
[5]
  growth: 101%
[6]
  growth: 58.5%
[7]
  growth: 75.5%
[8]
  growth: 77%
[9]
  growth: 11.6%
[10]
  growth: -2.02% (active)

## Clc1nccc2c(-c3csc(-c4c[nH]c5ccccc45)n3)c[nH]c12
[1]
  growth: 79.5%
[2]
  growth: 63.2%
[3]
  growth: 59.2%
[4]
  growth: 25.9%
[5]
  growth: 55.8%
[6]
  growth: 24.4%
[7]
  growth: 52.3%
[8]
  growth: 32.7%
[9]
  growth: 31.1%
[10]
  growth: 40.5%

## Nc1c(C(=O)Nc2ccncc2)sc2nc3c(cc12)CCCCC3
[1]
  growth: 93.7%
[2]
  growth: 74.2%
[3]
  growth: 78.9%
[4]
  growth: 66.6%
[5]
  growth: 85.9%
[6]
  growth: 88.6%
[7]
  growth: 81.6%
[8]
  growth: 74.5%
[9]
  growth: 54.4%
[10]
  growth: 40.3%

## CC1(C)CC[C@]2(C(=O)O)CC[C@]3(C)C(=CC[C@@H]4[C@@]5(C)C[C@@H](Cc6cn([C@@H]7O[C@H](CO)[C@@H](O)[C@H](O)[C@H]7O)nn6)[C@H](O)C(C)(C)[C@@H]5CC[C@]43C)[C@@H]2C1
[1]
  growth: 113%
[2]
  growth: 99.4%
[3]
  growth: 99.7%
[4]
  growth: 96.3%
[5]
  growth: 93.6%
[6]
  growth: 100%
[7]
  growth: 98.3%
[8]
  growth: 98.8%
[9]
  growth: 96.4%
[10]
  growth: 83.4%

## CC1(C)C2CC=C(/C=N/NC(=O)C3CCC(=O)N3)C1C2 (stereo not given)
[1]
  growth: 102%
[2]
  growth: 105%
[3]
  growth: 104%
[4]
  growth: 94.6%
[5]
  growth: 97.2%
[6]
  growth: 102%
[7]
  growth: 97.4%
[8]
  growth: 102%
[9]
  growth: 104%
[10]
  growth: 103%

## CN(C)c1ccc(/C=C2/C=C(c3ccccc3)OC2=O)cc1
[1]
  growth: 84.6%
[2]
  growth: 109%
[3]
  growth: 107%
[4]
  growth: 73.7%
[5]
  growth: 110%
[6]
  growth: 97.1%
[7]
  growth: 91.3%
[8]
  growth: 95.8%
[9]
  growth: 52.7%
[10]
  growth: 49.7%

## CCN(C(=O)N1CCN(c2cc3c(cc2F)c(=O)c(C(=O)O)cn3C2CC2)CC1)c1nc(-c2ccc(C)cc2)cs1
[1]
  growth: -1.1% (active)
[2]
  growth: 14.3%
[3]
  growth: 5.47% (active)
[4]
  growth: 5.96% (active)
[5]
  growth: 38.3%
[6]
  growth: 6.68% (active)
[7]
  growth: 7.79% (active)
[8]
  growth: -2.94% (active)
[9]
  growth: 21.4%
[10]
  growth: 14.3%

## Cn1cc(/C=C2/C(=O)Nc3ccccc32)c2ccccc21
[1]
  growth: 101%
[2]
  growth: 78.2%
[3]
  growth: 85.7%
[4]
  growth: 57.9%
[5]
  growth: 119%
[6]
  growth: 83.3%
[7]
  growth: 64.8%
[8]
  growth: 118%
[9]
  growth: 90%
[10]
  growth: 82.4%

## N=C(N)c1ccc(-c2ccc(-c3ccc(F)cc3)s2)s1
[1]
  growth: 73.6%
[2]
  growth: 41.4%
[3]
  growth: -50% (active)
[4]
  growth: -32.6% (active)
[5]
  growth: 28.5%
[6]
  growth: -73.7% (active)
[7]
  growth: 0.453% (active)
[8]
  growth: 58.9%
[9]
  growth: -33.6% (active)
[10]
  growth: -44.2% (active)

## O=C1/C=C/[C@@H](O)[C@@H]2C[C@@H](O)C[C@H]2/C=C/CCC[C@H](CCOCc2ccccc2)O1
[1]
  growth: -24.1% (active)
[2]
  growth: 1.3% (active)
[3]
  growth: 10.6%
[4]
  growth: 12.2%
[5]
  growth: -17.6% (active)
[6]
  growth: 5.36% (active)
[7]
  growth: -28.2% (active)
[8]
  growth: -28.5% (active)
[9]
  growth: 27.5%
[10]
  growth: 7.56% (active)

## CSCCC(NC(=O)c1ccccc1)C(=O)N/N=C1\S/C(=C/c2ccc(Cl)cc2)C(=O)N1C (stereo not given)
[1]
  growth: 97.4%
[2]
  growth: 92.7%
[3]
  growth: 97.3%
[4]
  growth: 90.6%
[5]
  growth: 105%
[6]
  growth: 76.5%
[7]
  growth: 117%
[8]
  growth: 103%
[9]
  growth: 4.24% (active)
[10]
  growth: 66.8%

## COc1ccc(C2=C/C(=C\c3ccc(Cl)cc3)C(=O)N2/N=C/c2ccc(Cl)cc2)cc1
[1]
  growth: 107%
[2]
  growth: 93.8%
[3]
  growth: 87.7%
[4]
  growth: 79.4%
[5]
  growth: 87.2%
[6]
  growth: 98.3%
[7]
  growth: 90.5%
[8]
  growth: 103%
[9]
  growth: 100%
[10]
  growth: 92%

## COc1ccc(C(C)=O)cc1S(N)(=O)=O
[1]
  growth: 87.9%
[2]
  growth: 106%
[3]
  growth: 101%
[4]
  growth: 90.7%
[5]
  growth: 81.4%
[6]
  growth: 102%
[7]
  growth: 93.8%
[8]
  growth: 101%
[9]
  growth: 96.8%
[10]
  growth: 86.4%

## O=C(Cn1cc(CN2C(=O)c3ccccc3S2(=O)=O)nn1)Nc1cccc(Cl)c1
[1]
  growth: 96.7%
[2]
  growth: 103%
[3]
  growth: 110%
[4]
  growth: 101%
[5]
  growth: 103%
[6]
  growth: 102%
[7]
  growth: 98.5%
[8]
  growth: 110%
[9]
  growth: 104%
[10]
  growth: 107%

## CCc1ccc(CCC(=O)Nc2ncc(Cc3ccc(Cl)cc3)s2)o1
[1]
  growth: 44.1%
[2]
  growth: 37.2%
[3]
  growth: 44.8%
[4]
  growth: 43%
[5]
  growth: 60%
[6]
  growth: 48.3%
[7]
  growth: 31.9%
[8]
  growth: 0.963% (active)
[9]
  growth: 22.4%
[10]
  growth: 36.5%

## Cc1cc(C(=O)Nc2cc(Nc3ncccc3-c3ncnc4nc[nH]c34)ccc2F)cc(C(F)(F)F)c1
[1]
  growth: 6.72% (active)
[2]
  growth: 67.1%
[3]
  growth: 55.7%
[4]
  growth: 94.1%
[5]
  growth: 68%
[6]
  growth: 45.1%
[7]
  growth: 15.4%
[8]
  growth: -26.9% (active)
[9]
  growth: 62.3%
[10]
  growth: 47.2%

## CN1CCN(CCCOc2ccc3ncnc(Nc4ccc(Oc5cccc(F)c5)c(Cl)c4)c3c2)CC1
[1]
  growth: -8.81% (active)
[2]
  growth: 29.6%
[3]
  growth: 49.4%
[4]
  growth: 34.2%
[5]
  growth: 37%
[6]
  growth: -11.3% (active)
[7]
  growth: 5.24% (active)
[8]
  growth: 33.2%
[9]
  growth: -6.61% (active)
[10]
  growth: -3.25% (active)

## COc1ccc(C/C(C)=C(/c2ccc(OCCN3CCCCCC3)cc2)c2ccc(OC(=O)NCc3ccccc3)cc2)cc1
[1]
  growth: 94.9%
[2]
  growth: 87.6%
[3]
  growth: 71.3%
[4]
  growth: 62.7%
[5]
  growth: 87.8%
[6]
  growth: 101%
[7]
  growth: 92.8%
[8]
  growth: 97.3%
[9]
  growth: 58%
[10]
  growth: 41.2%

## Cn1cc(-c2nc(-c3c[nH]c4ccncc34)cs2)c2cc(Br)ccc21
[1]
  growth: -57.7% (active)
[2]
  growth: -75.3% (active)
[3]
  growth: -74.4% (active)
[4]
  growth: -91.2% (active)
[5]
  growth: -84% (active)
[6]
  growth: -98.9% (active)
[7]
  growth: -77.2% (active)
[8]
  growth: -78% (active)
[9]
  growth: -43.4% (active)
[10]
  growth: -66.4% (active)

## CCCCCCCCNc1cc2c3c(c1)CCCN3CCC2
[1]
  growth: -46.6% (active)
[2]
  growth: 10%
[3]
  growth: 9.8% (active)
[4]
  growth: 61%
[5]
  growth: 41.7%
[6]
  growth: 30.9%
[7]
  growth: 38.6%
[8]
  growth: 80.2%
[9]
  growth: 42.8%
[10]
  growth: 27.5%

## COc1ccc(Cc2nnc(Nc3nc4ccccc4s3)s2)cc1
[1]
  growth: 107%
[2]
  growth: 96.1%
[3]
  growth: 94.2%
[4]
  growth: 81.2%
[5]
  growth: 103%
[6]
  growth: 97.2%
[7]
  growth: 96.1%
[8]
  growth: 97.8%
[9]
  growth: 97.7%
[10]
  growth: 105%
